These results are taken from PubChem BioAssay (Tox21).

Structures are written as SMILES. Where “and” joins values, the source holds several entries; their conditions need not be identical. Equal entries are not always repeated. Some compounds were tested as several samples or in several runs, with calls that do not always agree. Calls of active or inactive are those of the source. Unless noted, the call rests on the fitted dose curve; in most records, active means well fitted curve in the direction sought with a large enough effect in the repeat runs; inconclusive means weak or mixed curves; inactive means no such curve, though single readings can be large; an effect the other way counts as inactive or inconclusive.

A short description of assay [1]: qHTS assay to identify small molecule antagonists of the thyroid receptor (TR) signaling pathway - cell viability counter screen (AID 743064). Further: nearly all actives have a fitted effect of over 50% in size. Further: potency means the concentration at half of the fitted maximal effect. In short, it runs like this: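 GH3.TRE-Luc cells, 4 h pre-plating; cpd + T3 1 nM final; 37 °C 23.5 h; CellTiter-Fluor 30 min; fluorescence read.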
(In general: qHTS replaces the single test concentration by a dilution series.)

Assay [2] can be described thus: qHTS assay to identify small molecule antagonists of the thyroid receptor (TR) signaling pathway (AID 743065). Further: nearly all actives have a fitted effect of over 55% in size. Further: potency means the concentration at half of the fitted maximal effect. The procedure, abridged:
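GH3.TRE-Luc rat pituitary cells carrying two TR response elements driving luciferase were plated for 4 h, given compound plus 1 nM T3 (final), and incubated 23.5 h at 37 C. ONE-Glo luminescence measured reporter inhibition; CellTiter-Fluor fluorescence tracked cytotoxicity.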

Assay [3] relates to thyroid hormone receptor (rat, GH3 cells). Kind of assay: qHTS assay to identify small molecule agonists of the thyroid receptor (TR) signaling pathway (AID 743066; calls by dose curve).
A short description of assay [4]: qHTS assay to identify small molecule antagonists of the estrogen receptor alpha (ER-alpha) signaling pathway - cell viability counter screen (AID 743074; calls by dose curve;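 further: HEK293 cells carrying ER-alpha-UAS-bla reporter stimulated with 17beta-estradiol; nearly all actives have a fitted effect of over 45% in size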).
In assay [5] the target is Estrogen receptor (Homo sapiens) (UniProt P03372). As to the kind of experiment: qHTS assay to identify small molecule agonists of the estrogen receptor alpha (ER-alpha) signaling pathway (AID 743075; calls by dose curve;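 further: HEK293 GripTite cells with ER-alpha and UAS-driven beta-lactamase reporter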).
For assay [6] the target is unchanged. As to the kind of experiment: qHTS assay to identify small molecule agonists of the estrogen receptor alpha (ER-alpha) signaling pathway using the BG1 cell line (AID 743079). Further: nearly all actives have a fitted effect of over 20% in size. The settings on record: BG1Luc4E2 cells, ERE-luciferase agonist, 22 h; activation: at 70.3 µM (top of the series).
Assay [7] is described as follows: qHTS assay to identify small molecule antagonists of the estrogen receptor alpha (ER-alpha) signaling pathway using the BG1 cell line (AID 743080; calls by dose curve;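 further: BG1 cells stimulated with 17beta-estradiol alongside compound; nearly all actives have a fitted effect of over 25% in size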). The procedure, abridged: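 Readout is ONE-Glo luminescence, taken 30 min at room temperature after reagent addition, preceded by a CellTiter-Fluor viability read; BG1-Luc-4E2 cells had received compound and 17beta-estradiol for 21.5 h at 37 C.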

Assay [8] is described as follows: qHTS assay to identify small molecule antagonists of the estrogen receptor alpha (ER-alpha) signaling pathway using the BG1 cell line - cell viability counter screen (AID 743081).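 Further: compound given together with 17beta-estradiol as the ER stimulus; nearly all actives have a fitted effect of over 45% in size.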
In another assay the target is Aromatase (Homo sapiens) (UniProt P11511). As to the kind of experiment: qHTS assay to identify aromatase inhibitors (AID 743083). Further: nearly all actives have a fitted effect of over 55% in size.
Assay [9] is described as follows: qHTS assay to identify aromatase inhibitors - cell viability counter screen (AID 743084).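 Further: cells stimulated with testosterone during compound exposure; nearly all actives have a fitted effect of over 55% in size.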 Further: potency means the concentration at half of the fitted maximal effect.
Assay [10] has as its target Aryl hydrocarbon receptor (Homo sapiens) (UniProt P35869). Kind of assay: qHTS assay to identify small molecule that activate the aryl hydrocarbon receptor (AhR) signaling pathway (AID 743085).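 Further: HG2L7.5c1 human HepG2 liver cells with stably integrated DRE-driven firefly reporter; nearly all actives have a fitted effect of over 15% in size.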 In short, it runs like this:
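Luminescence read-out: ONE-Glo reagent, 30 min at room temperature, in HG2L7.5c1 HepG2 reporter cells treated 24 h at 37C. Viability was measured beforehand by CellTiter-Fluor fluorescence after 30 min at 37C.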

A short description of assay [11]: qHTS assay to identify small molecule that activate the aryl hydrocarbon receptor (AhR) signaling pathway - cell viability counter screen (AID 743086). Further: nearly all actives have a fitted effect of over 45% in size. Further: potency means the concentration at half of the fitted maximal effect. In short, it runs like this: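 HepG2-AhR-luc (HG2L7.5c1) cells, 4000/well, were preincubated 5 h at 37C, exposed to compound in qHTS format for 24 hr at 37C, then given CellTiter-Fluor for 30 min; viability was read as fluorescence in the reporter wells.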

The target of assay [12] is Peroxisome proliferator-activated receptor gamma (Homo sapiens) (UniProt P37231). Kind of assay: qHTS assay to identify small molecule antagonists of the peroxisome proliferator-activated receptor gamma (PPARg) signaling pathway (AID 743191; calls by dose curve; further: nearly all actives have a fitted effect of over 30% in size). In short, it runs like this: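 GeneBLAzer PPARg UAS-bla HEK293H cells carrying a UAS-driven beta-lactamase reporter were plated at 3000 cells/well, preincubated 5 h at 37C, then given compound for 17 h at 37C; LiveBLAzer B/G FRET substrate was read after 1 h at room temperature.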

The nature of assay [13]: qHTS assay to identify small molecule antagonists of the peroxisome proliferator-activated receptor gamma (PPARg) signaling pathway - cell viability counter screen (AID 743194). Further: nearly all actives have a fitted effect of over 55% in size. In short, it runs like this: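 PPARg-UAS-bla HEK293H cells were plated, rested 5 h at 37 C, then treated with compounds plus rosiglitazone (50 nM final) for 17 h at 37 C; viability was then read by CellTiter-Glo luminescence after 30 min at room temperature.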

A short description of assay [14]: qHTS assay for small molecule agonists of the antioxidant response element (ARE) signaling pathway - cell viability counter screen (AID 743203; calls by dose curve; further: nearly all actives have a fitted effect of over 55% in size). In short, it runs like this:
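Viability counter screen: stably transfected ARE-bla HepG2 line, 16 hrs compound exposure at 37C/5% CO2, ATP-based CellTiter-Glo luminescence measured in the reporter wells.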

Assay [15] can be described thus: qHTS assay for small molecule activators of the heat shock response signaling pathway - cell viability counter screen (AID 743209). Further: nearly all actives have a fitted effect of over 50% in size. The procedure, abridged: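 Viability of HSE-bla HeLa cells is measured with CellTiter-Glo in the wells already used for the reporter read. Compound exposure lasts 5 h at 37 C, and luminescence is read after 30 min at room temperature.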

A short description of assay [16]: qHTS assay for small molecule activators of the heat shock response signaling pathway (AID 743210; active means well fitted activation curve with a large enough effect in the signal ratio in the repeat runs, with a control signal flat, not every such curve was filed as active; inconclusive means weak or mixed curves; the % refers to the signal ratio). The procedure, abridged: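 Heat shock element–beta-lactamase HeLa reporter cells; qHTS with compounds for 5 h at 37 C; detection by FRET substrate fluorescence after 2.5 h at RT.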
Assay [17] concerns the target Peroxisome proliferator-activated receptor gamma (Homo sapiens) (UniProt P37231). As to the kind of experiment: qHTS assay to identify small molecule agonists of the peroxisome proliferator-activated receptor gamma (PPARg) signaling pathway (AID 743094; active means well fitted activation curve with a large enough effect in the signal ratio in the repeat runs, not every such curve was filed as active; inconclusive means weak or mixed curves, or effect the other way; inactive means no such curve, though single readings can be large or run the other way; the % refers to the signal ratio). In short, it runs like this:
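Reporter activation was scored by fluorescence of cleaved LiveBLAzer B/G substrate (1 h, room temperature) in PPARg-bla HEK293H cells previously treated 17 h at 37C with DMSO-dissolved compounds.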

For assay [18], the target named is Estrogen receptor (Homo sapiens) (UniProt P03372). Kind of assay: qHTS assay to identify small molecule antagonists of the estrogen receptor alpha (ER-alpha) signaling pathway (AID 743069; active means well fitted curve in the direction sought with a large enough effect in the signal ratio in the repeat runs, not every such curve was filed as active; inconclusive means weak or mixed curves, or effect the other way; inactive means no such curve, though single readings can be large or run the other way; the % refers to the signal ratio; further: potency means the concentration at half of the fitted maximal effect). In short, it runs like this: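 A 17beta-estradiol challenge was applied right after compound transfer to ER-alpha-UAS-bla HEK293 cells previously kept in charcoal-stripped serum. Plates stood 18 hr at 37C and 5% CO2; fluorescence was read following 2 hr FRET substrate loading at room temperature.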

Assay [19] is described as follows: qHTS assay for small molecule agonists of the antioxidant response element (ARE) signaling pathway (AID 743202; active means well fitted activation curve with a large enough effect in the signal ratio in the repeat runs, not every such curve was filed as active; inconclusive means weak or mixed curves, or effect the other way; inactive means no such curve, though single readings can be large or run the other way; the % refers to the signal ratio; further: potency means the concentration at half of the fitted maximal effect). In short, it runs like this:
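Following a 16 h, 37 C exposure of reporter HepG2 cells (ARE-driven beta-lactamase, 2,000 cells/well) to compounds, FRET substrate was applied for 2 h at room temperature and fluorescence intensity recorded.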

Chain of Peroxisome proliferator-activated receptor gamma (Homo sapiens) (P37231 whole entry, looked up): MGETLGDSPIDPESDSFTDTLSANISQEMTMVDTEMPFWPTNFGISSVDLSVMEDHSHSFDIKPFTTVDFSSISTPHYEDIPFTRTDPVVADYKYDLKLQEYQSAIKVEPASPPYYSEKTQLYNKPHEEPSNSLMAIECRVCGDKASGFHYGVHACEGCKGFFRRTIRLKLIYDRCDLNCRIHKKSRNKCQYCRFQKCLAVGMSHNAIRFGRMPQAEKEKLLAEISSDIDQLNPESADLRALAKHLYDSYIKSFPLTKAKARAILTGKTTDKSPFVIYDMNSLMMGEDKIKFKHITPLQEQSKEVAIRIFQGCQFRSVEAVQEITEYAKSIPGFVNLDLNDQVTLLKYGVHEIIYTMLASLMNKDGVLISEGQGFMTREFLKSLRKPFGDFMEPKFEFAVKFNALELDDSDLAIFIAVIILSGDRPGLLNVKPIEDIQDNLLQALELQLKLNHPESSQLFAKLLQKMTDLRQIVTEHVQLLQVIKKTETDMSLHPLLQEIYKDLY
Chain of Aryl hydrocarbon receptor (Homo sapiens) (P35869 whole entry, looked up): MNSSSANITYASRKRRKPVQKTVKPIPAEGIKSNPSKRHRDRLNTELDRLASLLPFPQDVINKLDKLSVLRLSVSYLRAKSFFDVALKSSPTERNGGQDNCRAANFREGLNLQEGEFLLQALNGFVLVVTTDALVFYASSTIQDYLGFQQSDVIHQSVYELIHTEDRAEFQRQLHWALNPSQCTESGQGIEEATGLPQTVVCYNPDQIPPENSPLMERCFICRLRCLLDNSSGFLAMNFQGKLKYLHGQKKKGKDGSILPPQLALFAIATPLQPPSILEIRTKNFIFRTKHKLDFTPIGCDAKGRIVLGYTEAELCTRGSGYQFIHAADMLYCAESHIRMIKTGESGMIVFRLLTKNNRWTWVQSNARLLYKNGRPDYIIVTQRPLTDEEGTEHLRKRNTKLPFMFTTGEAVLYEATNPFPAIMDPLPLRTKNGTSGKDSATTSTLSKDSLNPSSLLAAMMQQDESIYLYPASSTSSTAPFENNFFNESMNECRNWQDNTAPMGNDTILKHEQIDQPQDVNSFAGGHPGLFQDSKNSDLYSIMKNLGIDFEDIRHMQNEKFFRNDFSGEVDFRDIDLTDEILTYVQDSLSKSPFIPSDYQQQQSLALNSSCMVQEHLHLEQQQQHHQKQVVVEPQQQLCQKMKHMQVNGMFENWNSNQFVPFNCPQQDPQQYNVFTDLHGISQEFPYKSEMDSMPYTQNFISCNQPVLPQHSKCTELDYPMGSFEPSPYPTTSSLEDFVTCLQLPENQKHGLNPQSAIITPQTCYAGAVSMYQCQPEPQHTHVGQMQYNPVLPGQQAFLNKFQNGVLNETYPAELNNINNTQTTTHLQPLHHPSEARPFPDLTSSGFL
Chain of Estrogen receptor (Homo sapiens) (P03372 whole entry, looked up): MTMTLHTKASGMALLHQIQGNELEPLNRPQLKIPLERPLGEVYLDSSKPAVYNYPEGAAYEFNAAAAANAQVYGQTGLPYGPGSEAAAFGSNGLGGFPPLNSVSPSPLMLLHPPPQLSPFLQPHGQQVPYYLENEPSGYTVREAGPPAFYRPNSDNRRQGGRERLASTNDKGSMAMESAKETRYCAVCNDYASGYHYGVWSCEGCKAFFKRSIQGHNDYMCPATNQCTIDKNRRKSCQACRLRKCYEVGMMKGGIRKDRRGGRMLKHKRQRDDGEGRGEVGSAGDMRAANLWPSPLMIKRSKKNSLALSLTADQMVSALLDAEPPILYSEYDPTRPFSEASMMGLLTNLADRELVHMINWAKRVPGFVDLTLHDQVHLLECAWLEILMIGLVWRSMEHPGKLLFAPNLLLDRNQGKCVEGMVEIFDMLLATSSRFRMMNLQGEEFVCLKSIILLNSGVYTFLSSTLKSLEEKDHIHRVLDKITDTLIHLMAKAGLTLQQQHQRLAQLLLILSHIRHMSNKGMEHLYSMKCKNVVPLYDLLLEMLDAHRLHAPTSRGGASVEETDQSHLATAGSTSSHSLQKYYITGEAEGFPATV
Chain of Aromatase (Homo sapiens) (P11511 whole entry, looked up): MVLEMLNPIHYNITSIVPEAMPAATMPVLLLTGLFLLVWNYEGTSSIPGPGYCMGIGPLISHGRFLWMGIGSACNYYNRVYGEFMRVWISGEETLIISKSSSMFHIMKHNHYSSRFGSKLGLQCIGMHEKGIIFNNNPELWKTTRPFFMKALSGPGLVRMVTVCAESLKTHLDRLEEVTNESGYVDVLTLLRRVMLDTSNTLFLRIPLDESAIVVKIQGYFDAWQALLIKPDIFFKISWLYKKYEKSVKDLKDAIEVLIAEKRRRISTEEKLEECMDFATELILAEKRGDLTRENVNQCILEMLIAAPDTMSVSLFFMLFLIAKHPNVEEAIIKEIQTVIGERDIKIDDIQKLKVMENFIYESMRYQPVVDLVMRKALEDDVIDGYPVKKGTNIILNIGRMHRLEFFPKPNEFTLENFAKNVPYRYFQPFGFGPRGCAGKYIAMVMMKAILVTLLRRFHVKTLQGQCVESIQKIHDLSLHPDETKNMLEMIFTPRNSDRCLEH

Take `CCCCCCCCCCC(=O)O`: the Potency entry in assay [1], in assay [2], in assay [4], in assay [5], in [6] and in [7] was “inactive” in each case. Besides, the Potency result (in [8]; with Aromatase (Homo sapiens); in assay [9]; in assay [10]; in [11]; in assay [12]) was “inactive” throughout. Moreover, the Potency entry in [13], in [14], in [15] and in assay [16] was “inactive” each time. In addition, the compound was called inactive in assay [3].
Take `CC(C)c1nc(CN(C)C(=O)N[C@H](C(=O)N[C@@H](Cc2ccccc2)C[C@H](O)[C@H](Cc2ccccc2)NC(=O)OCc2cncs2)C(C)C)cs1`: the Potency in assay [1] was 15 µM (active); in [2], 10.6 µM (active); in assay [9], “inactive and 23.7 µM (active)”; in assay [11], “inactive and 13.3 µM (active)”. Further, the result in assay [3] was inactive. Besides, the Potency result (in assay [4]; in assay [5]; in assay [6]; in assay [7]; in the assay with Aromatase (Homo sapiens); in assay [10]) was “inactive” each time. The Potency result in [13], in assay [15] and in [16] was “inactive” in each case.
In the case of `C[C@@H](O)[C@H]1C(=O)N2C(C(=O)O)=C([C@H]3CCCO3)S[C@H]12`, the Potency result in assay [1], in assay [2], in [4], in assay [5], in assay [6] and in assay [7] was “inactive” throughout. Moreover, the Potency entry (in assay [8]; in the assay with Aromatase (Homo sapiens); in assay [9]; in assay [11]; in [17]; in assay [12]) was “inactive” each time. Further, the Potency result in [13] and in assay [15] was “inactive” in each case. Further, the call in [3] was inactive.
For `CC(C)(C)C(=O)C(=O)O`, the Potency result in [1], in assay [2], in assay [4], in [5], in assay [6] and in [8] was “inactive” each time. Further, the Potency result (in the assay with Aromatase (Homo sapiens); in assay [9]; in assay [10]; in [11]; in assay [17]; in assay [12]) was “inactive” each time. The Potency result in [13], in assay [14], in assay [15] and in assay [16] was “inactive” throughout. Further, the call in [3] was inactive.
As for `CCCCCCCCCI`, the Potency result in [1], in assay [2], in [18], in assay [4], in assay [7] and in assay [8] was “inactive” throughout. The Potency result (with Aromatase (Homo sapiens); in [9]; in assay [10]; in assay [11]; in assay [17]; in [12]) was “inactive” throughout. Also, the Potency entry in assay [13], in assay [19], in [14], in [15] and in assay [16] was “inactive” in each case. Moreover, in [3], the outcome was inactive.
On to `CO[C@]1(NC(=O)CSC(F)F)C(=O)N2C(C(=O)O)=C(CSc3nnnn3CCO)CO[C@H]21`, for which the Potency result in [1], in [2], in [4], in assay [5], in assay [6] and in assay [8] was “inactive” in each case. Further, the Potency entry (with Aromatase (Homo sapiens); in assay [9]; in assay [10]; in assay [11]; in assay [17]; in assay [12]) was “inactive” each time. Besides, the Potency result in [13], in assay [19], in assay [15] and in assay [16] was “inactive” throughout. The compound was called inactive in assay [3].
`O=C(OCC(O)CO)c1ccccc1Nc1ccnc2cc(Cl)ccc12` (configuration not stated): the Potency result in assay [1], in assay [2], in [4], in assay [5], in assay [6] and in assay [7] was “inactive” each time. Besides, the Potency entry (in [8]; with Aromatase (Homo sapiens); in assay [9]; in assay [11]; in assay [17]; in assay [13]) was “inactive” throughout. In addition, in [14], the Potency entry was “inactive”. Also, in assay [3], the outcome was inactive. In addition, in [19], the Potency was 11.9 µM (active).
Take `C[C@]1(Cn2ccnn2)[C@H](C(=O)O)N2C(=O)C[C@H]2S1(=O)=O`: the Potency entry (in assay [1]; in assay [2]; in assay [4]; in assay [6]; in assay [7]; with Aromatase (Homo sapiens)) was “inactive” each time. Besides, the Potency result in assay [9], in [11], in assay [13], in assay [14], in assay [15] and in [16] was “inactive” throughout. Further, in [3], the compound was classed as inactive. The Potency in assay [18] was 2.39 µM [inconclusive] (active).
